Hits are enriched below; roughly 5.7% of the tested compounds scored in any of these assays.
S2 tox – cell viability loss in ATXN counter-screen | S2 cells (HEK-293 line with an ATXN2-luciferase reporter) viability, CellTiter-Fluor protease fluorescence, 24 h | actives 0.49% (n = 400,000) | Potency, µM (series often up to 56.7 µM), hits mostly cytotoxic; further: potency means the concentration at half of the fitted maximal effect; nearly all actives have a fitted effect of over 40% in size
ATXN2 expr inh – ATXN2 expression inhibition; HEK-293 ATXN2-luciferase reporter, luminescence, 24 h; Potency, µM (series often up to 57 µM), for inactives: at the top dose activity change, negative = inhibition, usual class: inhibitors; actives 0.72% (n = 360,000); further: potency means the concentration at half of the fitted maximal effect; on the % scale 0 is the no-effect control and ±100 the full control effect; nearly all actives have a fitted effect of over 55% in size
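qHTS (up to 57 uM final) was run with 24 h compound exposure of reporter cells at 37 °C. Each well was multiplexed: SteadyGlo luminescence measured ATXN2-luciferase expression after a fluorogenic Gly-Phe-AFC viability readout (25 uM final).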
HepG2 viability – HepG2 cytotoxicity, counter-screen for TGF-b inhibitors | HepG2 CAGA-GFP viability, ATP luminescence, 18 h | Potency, µM (top dose mostly 46.1 µM), inactives show at the highest dose activity change, negative = cytotoxicity, most hits filed as cytotoxic | actives 0.76% (n = 410,000); further: potency means the concentration at half of the fitted maximal effect
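CellTiter-Glo luminescence gave cytotoxicity after 18 hours at 37 degrees C. The cells were HepG2 CAGA-GFP in 1% FBS DMEM, stimulated with 500 pg/mL TGF-beta after compound addition. %Activity was normalised to no-cell wells (complete cell-killing) and DMSO (no toxicity), and curves were fitted and classified.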
IL1B secr inh – blocks inflammasome-driven IL-1 beta release | THP-1 LPS/ATP IL-1B secretion, AlphaLISA, 16 h; stronger effect = lower value | activity change, % at 57.5 µM | actives 4.7% (n = 360,000); in the data active means activity change below about -50%; inconclusive means mostly about -30% to -49%; further: on the % scale 0 is the no-effect control and ±100 the full control effect
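Secreted IL-1B measured by AlphaLISA bead assay after 16 h compound exposure of THP-1 cells; compounds (final up to 57.5 uM) added 1 h before LPS (250 ng/mL) and ATP (1.25 mM) stimulation; lower signal means less secretion.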
TGFb inhibitor – inhibitors of TGF-b signaling; actives 1.2% (n = 410,000); Potency, µM (titrated, usually from 46.1 µM), inactives show at the top dose activity, negative = inhibition, actives largely listed as inhibitors; AID 588855; HepG2 CAGA-GFP TGF-b/SMAD3 reporter, GFP fluorescence, 18 h; TGF-beta stimulated, 500 pg/mL final; further: potency means the concentration at half of the fitted maximal effect; on the % scale 0 is the no-effect control and ±100 the full control effect; nearly all actives have a fitted effect of over 65% in size
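Inhibition of TGF-beta-driven CAGA-GFP reporter expression in HEPG2 cells is measured by cellular GFP fluorescence after 18 h stimulation with 500 pg/mL recombinant TGF-beta in 1% FBS medium at 37 degrees C.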
* marks the source's active call; other numbers are inactive results; i = inactive; ? = inconclusive; nt = no result shown; [ ] = remark or other dose. Unless noted, the call rests on the fitted dose curve; in most records, active means well fitted curve in the direction sought with a large enough effect; inconclusive means small, poorly fitted or top-dose-only effect, or another doubt; inactive means no such curve, though single readings can be large; an effect the other way counts as inactive or inconclusive.

SMILES | S2 tox | ATXN2 expr inh | HepG2 viability | IL1B secr inh | TGFb inhibitor
O=C(CCSc1ccc(Cl)cc1)c1ccco1 | ? | nt | -87% | -96* | 11µM*
CCOC(=O)c1ccc(S(=O)(=O)N2CCN(C(=O)c3cc(=O)c4ccccc4o3)CC2)cc1 | i | -15% | 7% | -116* | 2%
COc1ccccc1Cc1nc2ccccc2nc1SCC(=O)Nc1cccc(Cl)c1C | nt | nt | -9% | nt | 2%
O=C(CCc1nc2cccnc2n1Cc1ccccc1)NCc1cccc(Cl)c1 | i | 3% | -13% | nt | ?
COc1cc2nc(N3CCCN(C)CC3)nc(OC3CCN(C)CC3)c2cc1OC | nt | nt | -63% | nt | -22%
CCN1C(=NCc2cccc(C(F)(F)F)c2)N[C@@H](c2cccc(C(F)(F)F)c2)C(C(=O)OC)=C1C | nt | nt | -106% | nt | 3.5µM*
Cc1ccc2nc(COc3ccccc3NC(=O)c3ccccc3F)cc(=O)n2c1 | nt | nt | -1% | nt | 38%
O=[N+]([O-])c1ccc2c(c1)c1ccccc1n2CCO | nt | -6% | -1% | nt | -7%
COc1ccc(CCNC/C=C/c2ccccc2)cc1 | i | -29% | -43% | -68* | 0%
CC[Si](CC)(CC)O[C@H]([C@@H](C)COCOC)[C@@H](C)COCc1ccc(OC)cc1 | nt | nt | 2% | nt | -4%
c1ccc(CCn2nnnc2C(c2cccnc2)N2CCN(c3ccccc3)CC2)cc1 (stereo unspecified) | i | 0% | -3% | -16 | -10%
CCOC(=O)c1c(-c2ccc(F)cc2)csc1/N=C/N(C)C | i | -17% | -25% | -87* | 15%
COc1ccc(CCNC(=O)c2ccc(Cn3c(=O)c4cccn4c4cccnc43)cc2)cc1OC | nt | nt | -26% | nt | -20%
COCc1ccc(O)c2ncccc12 | ? | ? | -77% | 118 | 1.6µM*
O=C(O)c1ccc(COc2ccc(CO)cc2Cl)cc1 | i | 5% | -5% | 18 | 0%
O=S(=O)(c1ccccc1)N1CCN=C1SCc1cccc(Cl)c1 | i | -13% | -8% | 0 | 13µM*
CCn1cc(C(=O)NCCc2ccc(OC)c(OC)c2)c(=O)c2cc(S(=O)(=O)N3CCC(C)CC3)ccc21 | ? | 6% | -25% | nt | ?
CC(C)COc1ccc(CC(=O)NO)cc1 | nt | nt | 3% | nt | 3%
CCN1/C(=C/c2ccc3ccccc3[n+]2CCCS(=O)(=O)[O-])C=Cc2cc(C)ccc21 | 18µM* | -16% | -15% | 5 | -21%
CCOC(=O)/C=C/S(=O)(=O)c1ccc(NC(C)=O)cc1 | ? | ? | 2µM* | -95* | ?
C=CCn1cc(CN2CCC(C(=O)Nc3cccc(-c4cccc(Cl)c4)c3)CC2)c(C)n1 | ? | nt | 16µM* | -6 | ?
O=C(C1=C[C@@H](c2ccc(C(F)(F)F)cc2)C[C@@H](OCc2ccc(CO)cc2)O1)N1CCN(Cc2ccc3c(c2)OCO3)CC1 | ? | ? | -11% | -70* | ?
COc1ccc(CNS(=O)(=O)CCNCCc2ccccc2)cc1 | i | 13% | -15% | -6 | -14%
COc1ccc(-c2cc(C(=O)Nc3c(Cl)cccc3Cl)no2)cc1OC | ? | 7% | -9% | nt | -3%
Cc1cccc(-c2nc(S(=O)(=O)c3ccccc3)c(N3CCN(c4ccccc4)CC3)o2)c1 | nt | nt | 0% | nt | 1%
SMILES | S2 tox | ATXN2 expr inh | HepG2 viability | IL1B secr inh | TGFb inhibitor
O=C(Nc1cc(Cl)cc(Cl)c1)c1ccc(F)c(S(=O)(=O)N2CCCC2)c1 | nt | nt | -32% | nt | ?
COc1ccc2sc(-c3ccc(S(C)(=O)=O)cc3)c(C#CCO)c2c1 | ? | -5% | -35% | -55* | ?
CCCCc1c(-c2cccc(Cl)c2)ncn1CCc1ccccc1OC | nt | ? | nt | -58* | nt
CCN1CCN(c2ccc(NC(=O)c3ccccc3F)cc2Cl)CC1 | i | 43% | -4% | -13 | 14%
COc1ccccc1N1CCN(c2ccnc3cc(Cl)ccc23)CC1 | ? | 11µM* | 8% | 40 | -2%
Cc1ccc(/C=C/C(=O)Nc2ccc([N+](=O)[O-])cc2)o1 | i | 44% | -7% | -10 | ?
COc1ccc(-c2nnc(NC(=O)C3CCCN3S(=O)(=O)c3cccs3)o2)cc1 (stereo unspecified) | i | 22% | -26% | 5 | 0%
O=C(c1cnc(N2CCN(c3ccccn3)CC2)c2ccccc12)N1CCN(c2cccc(Cl)c2)CC1 | ? | ? | 0% | -60* | -16%
COC(=O)NNC(=O)/C=C/c1ccccc1 | i | 2% | -7% | 10 | -8%
CC(C)C(=O)N1N=C(c2ccc(NS(C)(=O)=O)cc2)CC1c1cccs1 (stereo unspecified) | i | -30% | 23% | 1 | 4%
Cc1cccc(C)c1N(CCCc1cccnc1)C(=O)C(C)N (stereo unspecified) | i | nt | nt | nt | nt
O=C(C[n+]1cnn(CC(=O)c2ccc(Cl)cc2Cl)c1)c1ccc([N+](=O)[O-])cc1 | i | -17% | -69% | -71* | -11%
COc1ccccc1Cn1c(C2CC(=O)N(c3ccccc3OC)C2)nc2ccccc21 (stereo unspecified) | ? | -29% | -23% | nt | 13µM*
CC(C)CC1C(=O)N(Cc2cn(CCC3OCCO3)nn2)CCS(=O)(=O)N1Cc1ccc(-c2ccc(Cl)c(Cl)c2)cc1 (stereo unspecified) | nt | ? | -56% | -26 | 11µM*
CCc1ccc(CNc2ccc3c(c2)ncn3CC)cc1 | i | 60% | 2% | -57* | 5%
CN(C(=O)c1ccc(OCC=C(c2ccccc2)c2ccccc2)cc1)c1ccccc1I | nt | nt | -14% | nt | -22%
CCCCCCCCN1C(=O)[C@H](CC(=O)NCc2ccccc2)C[C@@]2(C(=O)OC)CCCCC=C12 | ? | 0% | nt | -82* | nt
Cc1ccc(-n2cc(S(=O)(=O)c3ccc(C)cc3)[nH]c2=O)cc1 | i | -11% | 3.2µM* | 4 | ?
COc1cccc(-n2nc(C#N)c(Cl)cc2=O)c1 | 32µM* | 22µM* | 18µM* | -101* | 6.3µM*
Nc1nc(Cl)cc(N2CCC(c3cc(-c4ccc(Cl)cc4)n[nH]3)CC2)n1 | ? | 25µM* | 11µM* | -6 | 11µM*
